# Assay outcomes from PubChem BioAssay.
# Shiga inhibitor = blocks Shiga toxin action in Vero cells; Vero cells, Shiga toxin protein synthesis inhibition reporter; inhibition, % at 38.7 µM; 290,000 tested, 9.2% active; in the data active means inhibition mostly above about 28%, no sharp cut-off; inactive means mostly below about 43%
# HCMV antiviral = inhibitors of human cytomegalovirus; HFF cells, HCMV-luciferase reporter, 72 h; hits give low values; activity change, negative = inhibition, % at 57.5 µM; 410,000 tested, 4.5% active; in the data active means activity change below about -60%; inconclusive means no clear call, values can overlap the other calls; inactive means above about -39%
#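 After 16 h attachment at 37C, HFF cells received test compound and HCMV-luciferase (1 PFU/cell); reporter luminescence read 72 h later, data normalized against buffer-only and known inhibitor Salinomycin.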
# Pf growth 96h = P. falciparum growth inhibition at 96 hour, primary screen for plastid delayed-death inhibitors. Potency, µM (highest dose often 28.7 µM), hits mostly inhibitors. AID 504834. P. falciparum luciferase reporter growth, 96 h. 320,000 tested, 6.9% active
#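 Plates of compound plus infected erythrocytes (2% hematocrit, 0.05% parasitemia final) incubate 96 hours, 37 C, 5% CO2. Detection reagent added; reduced luminescence from the parasites' luciferase reporter flags inhibition.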
# Pf growth 48h = P. falciparum growth inhibition at 48 hours (one generation). 310,000 tested, 5.9% active. AID 504832. P. falciparum luciferase growth in erythrocytes, 48 h. Potency, µM (doses to about 28.7 µM), actives largely listed as inhibitors
#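 Erythrocytes infected with P. falciparum carrying an integrated firefly luciferase reporter (2% hematocrit, 0.1% parasitemia final) were exposed to compounds in RPMI 1640 with 0.5% Albumax at 37 C, 5% CO2. Growth inhibition was scored as reduced luminescence.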
# Cycloheximide cs = affects cycloheximide protein synthesis inhibition readout, counter-screen | cell reporter, cycloheximide protein synthesis inhibition counterscreen | AID 2314 | max response, % | 300,000 tested, 12% active; in the data active means max response mostly above about 13%, no sharp cut-off; inactive means mostly below about 14%; further: read at 38.3 µM for the half of the compounds with a filed dose
# Hits are given with their value; - = inactive; ? = inconclusive; . = no result given; [ ] = dose if it differs, or a comment. Rows were chosen to be rich in hits. Some 20% of all compounds tested hit in one or more screens of this group. Unless noted, the call rests on the fitted dose curve; in most records, active means well fitted inhibition curve with a large enough effect; inconclusive means small, poorly fitted or top-dose-only effect, or another doubt; inactive means no such curve, though single readings can be large or run the other way.
SMILES,Shiga inhibitor,HCMV antiviral,Pf growth 96h,Pf growth 48h,Cycloheximide cs
C=CCNS(=O)(=O)c1ccc(N2C(=O)c3ccccc3C2=O)cc1,-,-,?,-,-
Cc1ccc(C)c(NC(=O)CN(C)C(=O)c2ccc3c(=O)n4c(nc3c2)CCC4)c1,.,-,-,?,.
Cc1ccc(CCNS(=O)(=O)c2ccc3c(c2)NC(=O)CCS3)cc1,-,-,13µM,-,-
CCOc1cc(C2NCc3ccccc3-n3cccc32)ccc1O (stereo unspecified),-,-,-,2.62µM,-
CCN1CCc2c(OCC(=O)Nc3ccc(C)cc3)cccc2C1=O,-,-,-,-,-
CCOC(=O)C(NC(=O)c1ccccc1)(OCc1ccccc1)C(F)(F)F (stereo unspecified),-,-,-,-,-
COc1ccc(Oc2nccc(OC)c2C#N)cc1,-,-,-,-,20
Cc1cccc(-n2c(SCc3cc(=O)n4ccsc4n3)nc3ccccc32)c1,-,-,4.1µM,2.9µM,20
CN1CCN(C(=O)/C(=C\c2cccs2)NC(=O)c2ccco2)CC1,-,-,-,-,-
COc1ccc(C=CC(=O)c2c(N)n(C)c(=O)n(C)c2=O)cc1,.,-,.,.,.
Cc1ccc(C)c(S(=O)(=O)N2CCN(C(=O)[C@@H]3CCCN3C(=O)c3cccs3)CC2)c1,.,-,-,?,.
CC(C)(CN1CCN(C(c2ccccc2)c2ccccc2)CC1)NS(=O)(=O)c1ccccc1,-,?,10µM,12µM,-
OCc1nc2ccccc2n1Cc1ccc(Cl)cc1,-,-,-,-,-
CC(=O)c1ccc(NC(=O)c2sc3nc(C)c(C)c(C)c3c2N)cc1,114.9,-,-,-,53.8
COc1ccc(-c2cc(=O)n(CCC#N)[nH]2)cc1,-,?,7.38µM,-,-
Cc1nc(NCc2ccccn2)c2ccccc2n1,-,-84.2,-,-,-
O=C(OCc1cc(=O)n2nc(-c3cccs3)sc2n1)c1ccccc1Br,.,-,.,.,.
COc1cc(-c2nnc3sc(C4CCCCC4)nn23)cc(OC)c1OC,-,.,5.22µM,8.28µM,-
O=C(CNC(=O)c1cccs1)c1ccc(F)cc1,-,-75.2,-,-,25.2
Cc1ccc(Nc2nc(CSc3nnc(-c4ccccc4C)n3C)cs2)cc1,80,-,-,-,45
CCOC(=O)c1ccc(NC(=O)c2ccc(-c3cccc(Cl)c3C)o2)cc1,.,-,.,.,.
CC(C)NC(=S)N/N=C/c1ccccc1[N+](=O)[O-],-,-,-,?,22
COc1ccc(/C=C2\C(=O)NCC(=O)N2Cc2ccccc2)cc1,-,-,-,-,-
C=CCN1C[C@H](C)N(C(c2ccc(C(=O)N(CC)CC)cc2)c2cccc(OC)c2)CC1C (stereo partly specified),.,-65,.,.,.
CC1CN(C=O)CC(C)N1CCN1C(C)CN(C=O)CC1C (stereo unspecified),.,-,.,.,.
SMILES,Shiga inhibitor,HCMV antiviral,Pf growth 96h,Pf growth 48h,Cycloheximide cs
CCN(c1ccccc1)C(CNS(=O)(=O)c1ccccc1)c1ccccc1 (stereo unspecified),.,-,.,.,.
CC(C)Nc1ccc(Nc2ccccc2)cc1,.,?,2.6µM,4.1µM,.
FC(F)(F)Oc1ccc(NC2=NCCCS2)cc1,39,.,-,-,33
O=C(c1cc(F)ccc1F)C1CCCN(Cc2cc(Cl)ccc2O)C1 (stereo unspecified),.,-,?,4.15µM,-
CCOC(=O)c1c(C)n(C)c2ccc(OCC(O)CNCCc3ccccc3)cc12 (stereo unspecified),-,-,4.7µM,?,-
CC(C)c1ccc(N(CC(=O)NCCSC(C)(C)C)S(C)(=O)=O)cc1,-,-,-,.,31
CC(C)N1CCC(N2CCN(C3CCCC3)CC2CCO)CC1 (stereo unspecified),-,-,13.1µM,-,-
C/C(=N\OC(=O)c1ccccc1)c1cc(-c2ccc(Cl)cc2)no1,-,-,-,-,-
CCN(CC)c1ccc(NC(=O)C2CCCN(S(=O)(=O)c3cccnc3)C2)c(C)c1 (stereo unspecified),-,-,9.3µM,.,-
CCc1ccccc1NC(=O)CN1CCN(C(=O)CNC(=O)Cc2cccc3ccccc23)CC1,.,-,?,?,.
O=C(NCCCCNCCCNC(=O)c1ccccc1)c1ccccc1,.,-,.,.,.
N/C(=N\OC(=O)Cc1cccs1)c1ccc(Br)cc1,81,-,-,-,50
COC(c1ccccc1)c1nnc(CCC(=O)NCCC(C)C)o1 (stereo unspecified),-,-,-,-,-
CNc1ncnc2c1ncn2[C@H]1CN(Cc2cccc3ccccc23)C[C@@H](CO)O1,.,-,.,.,.
